# Source: the supplement of paper PMC4466140
# Assays:
# Assay in all cases: SPOT peptide array binding signal intensity (averaged, normalized) (arbitrary units (background-subtracted, floor 0; scale differs between SH3 domains)); higher = stronger binding of the SH3 domain to the peptide
# [1] = molecular target: SpBzz1-D2
# How it was run: (§1)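 The binding signal is the normalized, background-subtracted spot intensity averaged over replicates; its arbitrary units differ between domains. It was obtained by incubating 10 μg/ml GST-fused SH3 domains from four yeast species overnight at 4°C in TBS-based blocking buffer on cellulose membranes with synthetic 15-mer peptides, cysteines replaced by serines, then detecting with anti-GST antibody, HRP anti-mouse secondary and luminol.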
# [2] = molecular target: SpCyk3
# How it was run: as §1
# [3] = molecular target: SpHof1
# How it was run: as §1
# [4] = molecular target: SpHof1-2
# How it was run: as §1
# [5] = molecular target: SpHof1-3
# How it was run: as §1
# [6] = molecular target: SpHse1
# How it was run: as §1
# [7] = molecular target: SpLsb1
# How it was run: as §1
# [8] = molecular target: SpLsb4
# How it was run: as §1
# [9] = molecular target: SpMyo1
# How it was run: as §1
# [10] = molecular target: SpNbp2
# How it was run: as §1
# [11] = molecular target: SpPex13
# How it was run: as §1
# [12] = molecular target: SpRvs167
# How it was run: as §1
# [13] = molecular target: SpSla1-D1-D2
# How it was run: as §1
# [14] = molecular target: SpSla1-D3
# How it was run: as §1
# [15] = molecular target: AgAbp1
# How it was run: as §1
# [16] = molecular target: AgBbc1
# How it was run: as §1
# [17] = molecular target: AgBem1-D1
# How it was run: as §1
# [18] = molecular target: AgBzz1-D1
# How it was run: as §1
# [19] = molecular target: AgBzz1-D2
# How it was run: as §1
# [20] = molecular target: AgCyk3
# How it was run: as §1
# [21] = molecular target: AgFus1
# How it was run: as §1
# [22] = molecular target: AgHof1
# How it was run: as §1
# [23] = molecular target: AgHse1
# How it was run: as §1
# [24] = molecular target: AgLsb1
# How it was run: as §1
# [25] = molecular target: AgLsb4
# How it was run: as §1
# [26] = molecular target: AgMyo5
# How it was run: as §1
# [27] = molecular target: AgNbp2
# How it was run: as §1
# [28] = molecular target: AgRvs167
# How it was run: as §1
# [29] = molecular target: AgSho1
# How it was run: as §1
# [30] = molecular target: AgSla1-D1-D2
# How it was run: as §1
# [31] = molecular target: AgSla1-D3
# How it was run: as §1
# [32] = molecular target: CaAbp1-D1
# How it was run: as §1
# [33] = molecular target: CaAbp1-D2
# How it was run: as §1
# [34] = molecular target: CaBbc1
# How it was run: as §1
# [35] = molecular target: CaBem1-D1
# How it was run: as §1
# [36] = molecular target: CaBzz1-D1
# How it was run: as §1
# [37] = molecular target: CaBzz1-D2
# How it was run: as §1
# [38] = molecular target: CaCyk3
# How it was run: as §1
# [39] = molecular target: CaFus1
# How it was run: as §1
# [40] = molecular target: CaHof1
# How it was run: as §1
# [41] = molecular target: CaHse1
# How it was run: as §1
# [42] = molecular target: CaLsb1
# How it was run: as §1
# [43] = molecular target: CaLsb4
# How it was run: as §1
# [44] = molecular target: CaMyo5
# How it was run: as §1
# [45] = molecular target: CaNbp2
# How it was run: as §1
# [46] = molecular target: CaRvs167
# How it was run: as §1
# [47] = molecular target: CaRvs167-3
# How it was run: as §1
# [48] = molecular target: CaSho1
# How it was run: as §1
# [49] = molecular target: CaSla1-D1-D2
# How it was run: as §1
# [50] = molecular target: CaSla1-D3
# How it was run: as §1
# [51] = molecular target: ScAbp1
# How it was run: as §1
# [52] = molecular target: ScBbc1
# How it was run: as §1
# [53] = molecular target: ScBem1-D1
# How it was run: as §1
# [54] = molecular target: ScBzz1-D1
# How it was run: as §1
# [55] = molecular target: ScBzz1-D2
# How it was run: as §1
# [56] = molecular target: ScCyk3
# How it was run: as §1
# [57] = molecular target: ScFus1
# How it was run: as §1
# [58] = molecular target: ScHof1
# How it was run: as §1
# [59] = molecular target: ScHse1
# How it was run: as §1
# [60] = molecular target: ScLsb1
# How it was run: as §1
# [61] = molecular target: ScLsb2
# How it was run: as §1
# [62] = molecular target: ScLsb3
# How it was run: as §1
# [63] = molecular target: ScLsb4
# How it was run: as §1
# [64] = molecular target: ScMyo3
# How it was run: as §1
# [65] = molecular target: ScMyo5
# How it was run: as §1
# [66] = molecular target: ScNbp2
# How it was run: as §1
# [67] = molecular target: ScPex13
# How it was run: as §1
# [68] = molecular target: ScRvs167
# How it was run: as §1
# [69] = molecular target: ScSho1
# How it was run: as §1
# [70] = molecular target: ScSla1-D1-D2
# How it was run: as §1
# [71] = molecular target: ScSla1-D3
# How it was run: as §1
# [72] = molecular target: SpAbp1-D1
# How it was run: as §1
# [73] = molecular target: SpBbc1
# How it was run: as §1
# [74] = molecular target: SpBzz1-D1
# How it was run: as §1
binder,measurement,setting,value
SRYRRPLTLLLLKPF,SPOT peptide array binding signal intensity,[1],≤ 0
same,SPOT peptide array binding signal intensity,[2],4
same,SPOT peptide array binding signal intensity,[3],144
same,SPOT peptide array binding signal intensity,[4],21.8
same,SPOT peptide array binding signal intensity,[5],686
same,SPOT peptide array binding signal intensity,[6],643
same,SPOT peptide array binding signal intensity,[7],3
same,SPOT peptide array binding signal intensity,[8],67
same,SPOT peptide array binding signal intensity,[9],4.5
same,SPOT peptide array binding signal intensity,[10],374
same,SPOT peptide array binding signal intensity,[11],11.5
same,SPOT peptide array binding signal intensity,[12],13.8
same,SPOT peptide array binding signal intensity,[13],5
same,SPOT peptide array binding signal intensity,[14],6.5
QGYPRQPQRPQRYHP,SPOT peptide array binding signal intensity,[15],15.5
same,SPOT peptide array binding signal intensity,[16],187
same,SPOT peptide array binding signal intensity,[17],≤ 0
same,SPOT peptide array binding signal intensity,[18],8
same,SPOT peptide array binding signal intensity,[19],22.5
same,SPOT peptide array binding signal intensity,[20],≤ 0
same,SPOT peptide array binding signal intensity,[21],≤ 0
same,SPOT peptide array binding signal intensity,[22],0.5
same,SPOT peptide array binding signal intensity,[23],17.5
same,SPOT peptide array binding signal intensity,[24],≤ 0
same,SPOT peptide array binding signal intensity,[25],47
same,SPOT peptide array binding signal intensity,[26],≤ 0
same,SPOT peptide array binding signal intensity,[27],≤ 0
same,SPOT peptide array binding signal intensity,[28],0.333
same,SPOT peptide array binding signal intensity,[29],≤ 0
same,SPOT peptide array binding signal intensity,[30],2
same,SPOT peptide array binding signal intensity,[31],≤ 0
same,SPOT peptide array binding signal intensity,[32],25.5
same,SPOT peptide array binding signal intensity,[33],11
same,SPOT peptide array binding signal intensity,[34],329
same,SPOT peptide array binding signal intensity,[35],15
same,SPOT peptide array binding signal intensity,[36],144
same,SPOT peptide array binding signal intensity,[37],32.5
same,SPOT peptide array binding signal intensity,[38],13
same,SPOT peptide array binding signal intensity,[39],≤ 0
same,SPOT peptide array binding signal intensity,[40],≤ 0
same,SPOT peptide array binding signal intensity,[41],≤ 0
same,SPOT peptide array binding signal intensity,[42],≤ 0
same,SPOT peptide array binding signal intensity,[43],1180
same,SPOT peptide array binding signal intensity,[44],≤ 0
SKIRPTPRKPSRMAT,SPOT peptide array binding signal intensity,[15],1550
same,SPOT peptide array binding signal intensity,[16],642
same,SPOT peptide array binding signal intensity,[17],47
same,SPOT peptide array binding signal intensity,[18],77
same,SPOT peptide array binding signal intensity,[19],53
same,SPOT peptide array binding signal intensity,[20],3
same,SPOT peptide array binding signal intensity,[21],40
same,SPOT peptide array binding signal intensity,[22],69.2
same,SPOT peptide array binding signal intensity,[23],263
same,SPOT peptide array binding signal intensity,[24],69.2
same,SPOT peptide array binding signal intensity,[25],176
same,SPOT peptide array binding signal intensity,[26],7
same,SPOT peptide array binding signal intensity,[27],1050
same,SPOT peptide array binding signal intensity,[28],9.17
same,SPOT peptide array binding signal intensity,[29],39.5
same,SPOT peptide array binding signal intensity,[30],100
same,SPOT peptide array binding signal intensity,[31],23.8
same,SPOT peptide array binding signal intensity,[32],3050
same,SPOT peptide array binding signal intensity,[33],5280
same,SPOT peptide array binding signal intensity,[34],806
same,SPOT peptide array binding signal intensity,[35],34.5
same,SPOT peptide array binding signal intensity,[36],270
same,SPOT peptide array binding signal intensity,[37],208
same,SPOT peptide array binding signal intensity,[38],108
same,SPOT peptide array binding signal intensity,[39],208
same,SPOT peptide array binding signal intensity,[40],2.5
same,SPOT peptide array binding signal intensity,[41],30.5
same,SPOT peptide array binding signal intensity,[42],2.75
same,SPOT peptide array binding signal intensity,[43],2040
same,SPOT peptide array binding signal intensity,[44],8.5
same,SPOT peptide array binding signal intensity,[45],437
same,SPOT peptide array binding signal intensity,[46],110
same,SPOT peptide array binding signal intensity,[47],23
same,SPOT peptide array binding signal intensity,[48],60
same,SPOT peptide array binding signal intensity,[49],1470
same,SPOT peptide array binding signal intensity,[50],104
same,SPOT peptide array binding signal intensity,[51],1260
same,SPOT peptide array binding signal intensity,[52],73.5
same,SPOT peptide array binding signal intensity,[53],14
same,SPOT peptide array binding signal intensity,[54],32.5
same,SPOT peptide array binding signal intensity,[55],39
same,SPOT peptide array binding signal intensity,[56],25
same,SPOT peptide array binding signal intensity,[57],21
same,SPOT peptide array binding signal intensity,[58],10
same,SPOT peptide array binding signal intensity,[59],1130
same,SPOT peptide array binding signal intensity,[60],328
same,SPOT peptide array binding signal intensity,[61],3.5
same,SPOT peptide array binding signal intensity,[62],2130
same,SPOT peptide array binding signal intensity,[63],117
same,SPOT peptide array binding signal intensity,[64],0.5
same,SPOT peptide array binding signal intensity,[65],4
same,SPOT peptide array binding signal intensity,[66],1100
same,SPOT peptide array binding signal intensity,[67],124
same,SPOT peptide array binding signal intensity,[68],865
same,SPOT peptide array binding signal intensity,[69],346
same,SPOT peptide array binding signal intensity,[70],2180
same,SPOT peptide array binding signal intensity,[71],202
same,SPOT peptide array binding signal intensity,[72],1300
same,SPOT peptide array binding signal intensity,[73],27.5
same,SPOT peptide array binding signal intensity,[74],284
same,SPOT peptide array binding signal intensity,[1],1.5
same,SPOT peptide array binding signal intensity,[2],6
same,SPOT peptide array binding signal intensity,[3],107
same,SPOT peptide array binding signal intensity,[4],43
same,SPOT peptide array binding signal intensity,[5],235
same,SPOT peptide array binding signal intensity,[6],180
same,SPOT peptide array binding signal intensity,[7],5
same,SPOT peptide array binding signal intensity,[8],3850
same,SPOT peptide array binding signal intensity,[9],9.5
same,SPOT peptide array binding signal intensity,[10],178
same,SPOT peptide array binding signal intensity,[11],30
same,SPOT peptide array binding signal intensity,[12],957
same,SPOT peptide array binding signal intensity,[13],33
same,SPOT peptide array binding signal intensity,[14],49.5
